Assay results as given in ChEMBL document CHEMBL3988442, “University of Dundee, Small-Polar-MMV Screening Library” (2021).
The whole screen tested about 48,000 compounds, of which about 13,000 (27%) showed an effect of 50% or more. This is one part of the list.

These compounds were tested on Wolbachia pipientis (assay: Anti-Wolbachia Cell-Based Screen). Conditions: 5 µM.
Type: functional
Design: scale not given: in the data most compounds retested in dose-response had high values

In order of rising “Percent Effect” value:
1. Cn1cc(C(=O)NCCCN2CCCCCC2=O)c(-c2cccnc2)n1  -24.83%
2. O=C(Nc1cc2c(cc1Br)OCCO2)NC1CCS(=O)(=O)C1 (stereo unspecified)  -24.26%
3. CCCc1cc(CN(C)C2CCSCC2)n[nH]1  -21.94%
4. COCCc1noc(-c2ccc(N[C@H]3CCCCNC3=O)nc2)n1  -20.61%
5. CC(C)CNC(=O)[C@H]1C[C@@H]2CN(C(=O)NCC3CCCCC3)C[C@H]1O2  -20.2%
6. Cc1ccc(C(=O)N2CCN(c3ncnc4nc(N)ccc34)CC2)cc1  -17.64%
7. CC(C)[C@H](NC(=O)c1cccc(CCC(C)(C)O)c1)C(N)=O  -12.73%
8. Cn1cc(C[C@H]2[C@H](N3CCOCC3)CCN2C(=O)c2ccoc2)cn1  -12.72%
9. O=C(c1cc2c([nH]c1=O)CCC2)N1CCCC1c1ccccc1 (stereo unspecified)  -12.47%
10. O=C(C1CCC1)N1CCN(C(=O)c2cnccn2)[C@H]2CS(=O)(=O)C[C@H]21  -11.57%
11. O=S(=O)(CCCS(=O)(=O)c1ccc2c(c1)OCCCO2)c1ccccc1  -9.516%
12. CCn1cc(CN2CCN(Cc3cc(C)cc(C)c3)C(=O)C2)cc1C#N  -8.463%
13. CCC(=O)c1ccc(OCC(=O)N2CCNCC2C(=O)NC2CC2)cc1 (stereo unspecified)  -8.081%
14. COc1nc2ccn(CCc3scnc3C)c(=O)c2cc1C#N  -7.908%
15. Cc1ccc(C(=O)NCCCN2CCOCC2)c(Cl)c1  -7.154%
16. CC(O)C1CCN(C(=O)Nc2nc(-c3ccccc3)ns2)CC1 (stereo unspecified)  -6.98%
17. COc1ccc(CNC(=O)NCc2ccc(C)cc2)cn1  -5.418%
18. CCn1nc(C)c(CCNC(=O)c2coc(CN3CCOCC3)c2)c1C  -5.303%
19. O=C(c1cc2c([nH]c1=O)CCC2)N1CCCC1c1cccnc1 (stereo unspecified)  -4.003%
20. CCCSc1ccccc1NC(=O)N1CCN(C(=O)c2ccc[nH]2)CC1  -3.563%
21. O=C(c1cc2c([nH]c1=O)CCC2)N1CCCC1c1ccccn1 (stereo unspecified)  -3.505%
22. O=C(NCc1ccc2c(c1)CCCO2)c1cn2c(n1)CNCC2  -2.912%
23. CC(C)CN1CCCn2nc(CNC(=O)CCCc3cn[nH]c3)cc2C1  -2.664%
24. O=C(NCCN1CCCCCC1=O)c1n[nH]c(=O)c2ccccc12  -2.472%
25. Cc1cccc(S(=O)(=O)N2C[C@H]3C[C@H](C(=O)NCC(C)C)[C@@H](C2)O3)c1  -2.145%
26. Nc1cc2c(nn1)CCN(C(=O)c1csc(-c3ccco3)n1)C2  -0.9791%
27. O=C(c1ccncc1F)N1CCCC1c1nc(-c2ccccc2)n[nH]1 (stereo unspecified)  0.33%
28. COc1ncccc1C(=O)N1CCCC1c1nc(-c2ccccc2)n[nH]1 (stereo unspecified)  0.4619%
29. Cc1nccn1-c1ccc(NC(=O)C2CCCN2Cc2c[nH]cn2)cc1 (stereo unspecified)  1.287%
30. CC(C)[C@H](NC(=O)NC1CCS(=O)(=O)C1)C(=O)NCc1cccnc1 (stereo partly specified)  1.711%
31. CCOC(=O)NC(C(=O)NCc1ccc(N2CCCCC2)nc1)C(C)C (stereo unspecified)  2.776%
32. Cc1ccccc1CNC(=O)N1C[C@H]2C[C@H](C(=O)N3CCCC3)[C@@H](C1)O2  2.79%
33. CN(CC(=O)Nc1cccc(F)c1)Cc1nc(N)nc(N(C)C)n1  5.267%
34. CC(NC(=O)NCCCN1CCCC1=O)c1ccc(Cl)s1 (stereo unspecified)  5.893%
35. O=C(NC1CC1)C1CNCCN1C(=O)COc1ccc2c(c1)OCO2 (stereo unspecified)  8.797%
36. CN1CCC(N(Cc2ccco2)S(=O)(=O)c2ccc(Cl)cc2)CC1  18.55%
37. O=C(NCCCN1CCCC1=O)Nc1ccc(Br)cc1Cl  29.75%
38. NC(=O)c1cn[nH]c1C1CCCN1C(=O)c1ccccn1 (stereo unspecified)  92.76%
39. CC(C)CCN1C[C@H]2C[C@H](C(=O)NCC(C)C)[C@@H](C1)O2.O=C(O)C(F)(F)F  100.1%
40. Cc1cccc(C(=O)NC(C(=O)NCc2ccc(O)nc2)C(C)C)c1 (stereo unspecified)  103%
41. CC(C)CCN1C[C@H]2C[C@H](C(=O)N3CCCC3)[C@@H](C1)O2.O=C(O)C(F)(F)F  103.2%
42. CC(C)CN1C[C@H]2C[C@H](C(=O)N3CCCC3)[C@@H](C1)O2.O=C(O)C(F)(F)F  105.1%
43. CC(C)C(NC(=O)Cc1ccccc1)C(=O)NCc1ccc(O)nc1 (stereo unspecified)  106%
44. NC(=O)c1cn[nH]c1C1CCCN1C(=O)c1cnccn1 (stereo unspecified)  109.9%
45. Cc1nn(Cc2ccc(C(=O)NCCCN3CCCC3=O)o2)c(C)c1Cl  113%
46. Cc1nn(Cc2ccc(C(=O)NCCCN3CCCC3=O)o2)c(C)c1Br  118.7%
47. CNC(=O)c1cn[nH]c1C1CCCN1C(=O)c1ccccn1 (stereo unspecified)  122.3%
48. Cc1nn(Cc2ccc(C(=O)NCCCN3CCOCC3)o2)c(C)c1Cl  123.2%
49. NC(=O)c1cn[nH]c1C1CCCN1C(=O)COc1ccccc1 (stereo unspecified)  125.9%
50. NC(=O)c1cn[nH]c1C1CCCN1C(=O)c1ccccc1 (stereo unspecified)  135.8%
51. Cl.NC(=O)C1CNCCN1C(=O)COc1ccccc1 (stereo unspecified)  142%
